Our source for the growth values is PubChem BioAssay (NCI).

About 83,000 compounds went through this panel and 20% of them were active in at least one assay; those are over-represented in the sample as a whole.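 Note: values are percent growth. 100 is the growth of untreated cells, values between 100 and 0 indicate rising inhibition; between -100 and 0 indicates cell death.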 Unmarked numbers belong to inactive results. Activity calls are given as the source filed them. Rule for the calls: active = growth percent below 10; inactive = the rest.

Holding throughout (assay): NCI-60 one-dose screen, 48 h (100 = growth as untreated, 0 = no growth, -100 = all killed)
Settings in all cases: 10 µM unless noted

For experiment [1], the system named is NCI-H23 lung.
Experiment [2] has as its system NCI-H226 lung.
Experiment [3] has as its system HOP-62 NSCLC.
Experiment [4] relates to NCI-H460 lung.
In experiment [5] the test system is HOP-92 NSCLC.
For experiment [6], the system named is A549/ATCC NSCLC.
In experiment [7] the test system is 786-0 renal.
For experiment [8], the system named is COLO 205 colon.
For experiment [9], the system named is DU-145 prostate.
In experiment [10] the test system is K-562 leukemia.
Experiment [11] deals with MALME-3M melanoma.
Experiment [12] concerns MDA-MB-231 breast.
For experiment [13], the system named is RXF 393 renal.
Experiment [14] deals with SF-268 CNS.
Experiment [15] concerns SF-295 CNS.
The test system of experiment [16] is SF-539 CNS.
In experiment [17] the test system is M14 melanoma.
For experiment [18], the system named is NCI-H322M lung.
In experiment [19] the test system is NCI-H522 lung.
The subject of experiment [20] is UACC-257 melanoma.

As to `CN(C)c1ccc(/C=C/c2nccc3ccccc23)cc1`, the growth in experiment [1] is 81.9%; in experiment [2], 71.6%; in experiment [3] it was 87.9%; in [4], 74.3%; in experiment [5], 68.2%; in [6], 85.6%. The growth in [7] is 103%; in [8], 91.4%; in [9] it was 101%; in experiment [10] it was 92.8%; in experiment [11], 110%; in [12], 51.3%. Also, the growth in [13] was 102%; in [14], 97.2%; in experiment [15], 79.1%; in experiment [16] it was 99%; in experiment [17], 88.8%.

Regarding `O=C/C=C/c1ccc([N+](=O)[O-])cc1`, the growth is 96.7% in [1]; 101% in [2]; 104% in experiment [18]; 106% in [4]; 117% in experiment [5]; 97.3% in experiment [19]. In addition, the growth in [6] is 93.4%; in [7], 102%; in experiment [8], 115%; in experiment [9], 102%; in experiment [10], 95.8%; in experiment [11] it was 99.6%. Moreover, the growth was 116% in [13]; 98.2% in [14]; 105% in experiment [15]; 99.3% in experiment [16]; 97.7% in [20]; 93.3% in experiment [17].

As for `CCOC(=O)C1=NN(c2ccccc2)C(=O)/C1=C\N1C(=O)/C(=C/c2cccc(O)c2)SC1=S`, the growth was 87.8% in [1]; 103% in experiment [2]; 84% in [3]; 103% in experiment [4]; 73.6% in experiment [5]; 82.3% in experiment [19]. The growth in experiment [6] is 79.3%; in [7], 98.8%; in [8], 114%; in experiment [9] it was 96.8%; in experiment [10], 100%; in [12], 87.6%. Moreover, the growth was 101% in experiment [13]; 91.7% in experiment [14]; 104% in experiment [15]; 107% in [16]; 98.3% in experiment [20]; 89.6% in experiment [17].

With `Cc1cccc2c(N)c3ccccc3nc12`, the growth in experiment [1] is -39.6% (active); in experiment [2], -9.22% (active); in experiment [3], -7.52% (active); in experiment [4] it was -17.4% (active); in [5], -20.4% (active); in [19], -36% (active). Also, the growth in [6] is -68.6% (active); in experiment [7], -9.45% (active); in [8], -48.2% (active); in experiment [9], 6.74% (active); in experiment [10] it was 6.25% (active); in experiment [11], -37.2% (active). For the same compound, the growth is -24.2% (active) in experiment [12]; -48.2% (active) in [13]; -1.12% (active) in [14]; 5.09% (active) in [15]; -22.2% (active) in experiment [20]; -55% (active) in experiment [17].

Consider `CC(/C=N/NC(N)=S)Cc1ccc(C(C)C)cc1` (stereo not drawn), for which the growth in [1] is 51%; in [2], 66.6%; in experiment [18] it was 104%; in experiment [5] it was 69.9%; in [19], -26.6% (active); in experiment [6] it was 89.5%. For the same compound, the growth is 51% in experiment [7]; 68% in [8]; 129% in experiment [9]; 82.9% in experiment [11]; 85.4% in experiment [12]; 69.2% in [13]. Further, the growth in [14] is 129%; in experiment [15], 73.2%; in [16], 59%; in [20] it was 69.9%; in experiment [17], 74.2%.

On to `NC(=S)N/N=C/c1ncccc1O`, for which the growth is -6.55% (active) in [1]; 39% in [2]; 17.8% in [3]; 8.78% (active) in experiment [4]; 2.7% (active) in experiment [5]; 26% in [19]. The growth in [6] was 28%; in [7], -17.1% (active); in [8] it was 11.2%; in experiment [9], 12.7%; in experiment [10] it was 24%; in [11], 54%. The growth in [12] is 34.8%; in experiment [13], 9.63% (active); in experiment [14], 14.9%; in experiment [15] it was 21.5%; in [16] it was -7.14% (active); in [20], 18.9%. Further, in [17], the growth is -56.2% (active).

As to `CSc1nc(C)c(C(=O)CCN2CCN(c3ccccn3)CC2)s1`, the growth in experiment [1] was 106%; in experiment [2] it was 107%; in [18], 107%; in experiment [4], 106%; in experiment [19] it was -64.2% (active); in experiment [6], 102%. Moreover, the growth is 101% in experiment [7]; 102% in [9]; 93.6% in experiment [10]; 102% in experiment [11]; 101% in [12]; 100% in experiment [13]. The growth in [14] was 102%; in experiment [15], 102%; in experiment [16], 99%; in experiment [20], 99.7%; in [17], 99.9%.

Turning to `COc1c(C)c2c(c(O)c1C/C=C(\C)CCC(=O)O)C(=O)OC2`, the growth in [1] was 33.9%; in experiment [2] it was 58.8%; in [3], 46.6%; in experiment [4] it was 9.24% (active); in [5] it was 73.9%; in [19], 19.4%. For the same compound, the growth in experiment [6] is 11.6%; in experiment [7], 21.3%; in experiment [8] it was 39.3%; in experiment [9], 50.8%; in [10] it was 20.2%; in experiment [11], 38.8%. In addition, the growth was 57% in experiment [12]; 50.7% in experiment [13]; 34.8% in experiment [14]; 16.8% in experiment [15]; 40.7% in experiment [16]; 13.2% in experiment [20]. Moreover, the growth in experiment [17] was 20.4%.
